Some of the results follow. Records with an inconclusive call do not appear. Active and inactive are the calls of the source. The call rests on the fitted dose curve; in most records, active means well fitted cell-killing curve with a large enough effect; inconclusive means small, poorly fitted or top-dose-only effect; inactive means no such curve, though single readings can be large or run the other way.
Experiment: H358 Cell Viability Secondary Assay for qHTS Assay for Epigenetic Modulators: Round 2
Conditions: H358 NSCLC viability, ATP luminescence, 72 h
Text: NIH Molecular Libraries Screening Centers Network [MLSCN] NIH Chemical Genomics Center [NCGC] MLSCN Grant: 1 X01 MH079860-01 Assay Provider: Elisabeth D. Martinez, University of Texas SW Medical Center NCGC Assay Overview: This secondary assay characterizes selected actives identified in the qHTS of the Locus Derepression (LDR) assay (PubChem AID 1865). The LDR assay detects the derepression of a GFP reporter that is stably integrated in a region of the genome of murine c127i mammary cells that is presumably silenced. Compounds that cause derepression of the locus to express GFP are identified by enumerating GFP positive cells using a laser-scanning microplate cytometer. Selected LDR actives were assayed for killing of H358 non-small cell lung carcinoma (NSCLC) cells. […] Cell viability was measured using a luminescence-based detection reagent that measures cellular ATP levels.
NCGC Assay Protocol Summary H358 cells were seeded at 125 cells/5 uL/well in white, solid bottom, 1536 well plates (Greiner). […] Plates were incubated 72 hours at 37deg C and 5% CO2, then 3.5 uL/well CellTiter-Glo(R) (Promega) detection reagent was added, plates were incubated at ambient temperature for 10 minutes and luminescence was measured by a ViewLux (Perkin Elmer) reader. […] A quantitative high-throughput screen identifies potential epigenetic modulators of gene expression. […]

Structure (SMILES) | Potency
O=C1NC(=O)N(CCc2ccc(F)cc2)C(=O)/C1=C/C=C/c1ccccc1 | 8.88 µM (active)
